An excerpt weighted towards active compounds, which were near 2.1% of everything screened.
EP2 antag: inhibitors of human EP2 prostaglandin E2 receptor; P43116; C6 glioma cells expressing human EP2, cAMP TR-FRET; cells stimulated with saturating PGE2; inhibition, % at 25 µM; 260,000 tested, 0.52% active; AID 1422;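 active means percent inhibition above 40 after rounding to a whole number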;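 further: rat C6 glioma host cells with rolipram phosphodiesterase inhibitor present; the protocol text gives 20 µM as final concentration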
Target sequence (P43116 whole entry, looked up): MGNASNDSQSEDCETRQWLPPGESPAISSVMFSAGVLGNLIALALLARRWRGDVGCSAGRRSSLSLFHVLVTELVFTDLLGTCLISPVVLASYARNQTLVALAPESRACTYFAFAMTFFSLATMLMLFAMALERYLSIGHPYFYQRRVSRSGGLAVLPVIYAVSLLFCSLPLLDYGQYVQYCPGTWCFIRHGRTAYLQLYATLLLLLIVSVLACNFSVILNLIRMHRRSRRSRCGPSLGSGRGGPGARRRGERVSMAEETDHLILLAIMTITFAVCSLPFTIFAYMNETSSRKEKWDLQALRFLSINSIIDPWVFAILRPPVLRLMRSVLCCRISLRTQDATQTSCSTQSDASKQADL
HMGR II inh: inhibitors of class II HMG-CoA reductase from Enterococcus faecalis; purified E. faecalis HMGR, NADPH absorbance 340 nm kinetic; 190,000 tested, 0.41% active; AID 1066; inhibition, % at 10 µM;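 active means inhibition above a set limit, the median over all tested compounds plus 3 SD, cut at about 9.5% in these data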;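 further: enzyme runs in reverse so mevalonate oxidation gives rising NADPH absorbance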
GSH bead fluor: GSH bead compound fluorescence profile; GSH beads flow cytometry, compound fluorescence 488/530 nm; hits give high values; fluorescence (KMESF) at 10 µM; 190,000 tested, 0.25% active; AID 1776; in the data active means fluorescence above about 89;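 further: glutathione beads carrying GST-tagged Bcl family fusion proteins plus one bare bead set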
EP2 modulator: modulates human prostaglandin E2 receptor EP2 signaling | P43116 | EP2-expressing cells, cAMP HTRF FRET, PGE2 co-stimulation | induction, % at 25 µM | 260,000 tested, 0.83% active | AID 940;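 active means compounds whose cAMP rise, as percent of the full-agonist control response, exceeds 60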;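 further: rat C6 glioma line stably carrying human EP2 under a CMV promoter; the protocol text gives 20 µM as final concentration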
Avidin bead fluor: compound fluoresces at 488/530 nm on avidin beads; fluorescence (KMESF) at 10 µM; AID 1775; 220,000 tested, 0.38% active; compound fluorescence 488/530 nm, flow cytometry; hits give high values; in the data active means fluorescence above about 47
EP2 confirm: EP2 receptor cAMP induction, counter-screens negative. shares compounds with EP2 modulator. C6 glioma EP2 cells, cAMP HTRF induction; plus low (about EC15) PGE2 agonist. calls only at 20 µM (by protocol). 1,300 tested, 47% active;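 active means cAMP induction above 50% in the main assay while under 30% in all four parallel counter assays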;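 further: rat C6 glioma cells stably expressing human EP2 receptor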
Numbers stand for hits; n = inactive; x = not tested or not shown; + = active, no number; ! = repeats disagree.

SMILES	EP2 antag	HMGR II inh	GSH bead fluor	EP2 modulator	Avidin bead fluor	EP2 confirm
C=C(C)Cn1c(SCC)nc2c1c(=O)n(C)c(=O)n2C	n	x	x	n	x	x
CNC(=O)NC(=O)CSc1nc(-c2cccs2)c(C#N)c(=O)[nH]1	n	n	n	79.3	n	n
CCc1cccc(CC)c1NC(=O)CO/N=C(\N)CC(=O)NC1CCCCC1	n	n	n	n	n	x
Cn1cc(C2=C(c3ccc(Cl)cc3Cl)C(=O)NC2=O)c2ccccc21	n	x	x	75	x	+
Cc1cccc(N2CCN(C(=O)CN3C(=O)COc4ccccc43)CC2)c1C	n	x	x	n	x	x
CC(C)(C)n1nnnc1C(c1cc2cc3c(cc2[nH]c1=O)OCO3)N1CCc2ccccc2C1 (stereo unspecified)	n	x	x	n	x	x
CCCCn1nc2cc(C(=O)NCCc3cccs3)ccc2c1OCC	n	n	n	n	n	x
CCN1CCN(C(c2cc3c(C)ccc(C)c3[nH]c2=O)c2nnnn2C(C)(C)CC)CC1 (stereo unspecified)	n	x	x	n	x	x
CCc1ccc(OCc2nnc(SCC(=O)N3CCCc4ccccc43)n2CC)cc1	n	x	x	n	x	x
CNc1ncc(CN(CCCn2ccnc2)Cc2ccc(C)o2)cn1	n	x	x	n	x	x
CC(C)NC(=O)Cn1cc(CN2CCCCC2CN2CCOCC2)c2ccccc21 (stereo unspecified)	n	x	x	n	x	x
O=C(Nc1nc2ccc(F)cc2s1)c1ccc(Cl)cc1Cl	n	x	x	n	x	x
Oc1cccc(CN2CCCC(c3noc(-c4ccccn4)n3)C2)c1 (stereo unspecified)	n	x	x	n	x	x
CCOc1ccc(-n2nc3c(=S)[nH]nc(C)c3c2C)cc1	n	n	n	65.5	n	n
O=C(O)CCN1C(=O)/C(=C/c2cn(-c3ccccc3)nc2-c2cccs2)SC1=S	n	n	n	71	n	+
COc1ccc(N(CC(=O)NCc2cccnc2)S(=O)(=O)c2ccc(F)cc2)cc1	n	x	x	n	x	x
Cc1ccc(NC2=C(C(=O)c3ccccc3)N(C)S(=O)(=O)c3ccccc32)cc1	n	n	n	65.7	n	n
CCC(C)(C)NC(=O)CN(C(=O)c1snc(C(N)=O)c1N)c1ccc2c(c1)OCCO2	n	n	n	n	n	x
CC(C)c1ccc2c(c1)CCC1C(C)(C(N)=O)CCCC21C (stereo unspecified)	n	x	x	n	x	+
Cc1noc(C)c1CSc1nc2ccccc2c(=O)n1-c1ccc(Cl)cc1	n	n	n	71	n	+
Cc1ccc(-c2cc3ccccc3nc2N2CCOCC2)cc1	n	n	n	73	n	n
COC(=O)CSc1nc(C(C)(C)C)cc(C(F)(F)F)n1	n	x	x	n	x	x
O=C(CSc1nc2ccccc2o1)Nc1ccccc1N1CCCCCC1	n	n	n	70.8	n	+
COC(=O)c1ccc(-c2ccco2)n1Cc1nc(-c2ccc(OC)c(OC)c2)oc1C	n	n	n	n	n	x
COC(=O)c1ccc(-c2ccco2)n1Cc1ccccc1Cl	n	n	n	71.0	n	+
SMILES	EP2 antag	HMGR II inh	GSH bead fluor	EP2 modulator	Avidin bead fluor	EP2 confirm
COC(=O)CN1C(=O)CSC1=S	n	x	x	n	x	x
CCOc1c2ccc(C(=O)NCc3ccc(C)cc3)cc2nn1CCOC	n	n	n	n	n	x
COc1ccc(Oc2cc(C(F)(F)F)nc(N(C)C)n2)cc1	n	n	n	65.2	n	n
CNC(=O)c1cc2c(=O)n3cc(C)ccc3nc2n(C(C)C)c1=N	n	n	n	72.9!	n	n
CC(=O)c1sc2nc(-c3ccc(C)cc3)c3c(c2c1N)CCCC3	n	n	n	72	n	+
Cc1cccc(N(C(=O)c2csnn2)C(C(=O)NC(C)(C)C)c2ccc(C)o2)c1 (stereo unspecified)	n	x	x	n	x	x
C/C(=N\O)C(=O)OC1CC(C)CCC1C(C)C (stereo unspecified)	n	n	n	n	n	+
Nc1ccc2nsnc2c1Cl	n	x	x	n	x	x
Cc1cc(C)c2[nH]c(=O)c(CN(Cc3cccs3)Cc3nnnn3CC3CCCO3)cc2c1 (stereo unspecified)	n	x	x	n	x	x
Cc1oc(-c2ccc(F)cc2)nc1C(=O)NCc1noc(-c2ccccc2)n1	n	x	x	n	x	x
CCOC1(OCC)C(c2ccc(N)cc2)C(C#N)(C#N)C1(OCC)OCC (stereo unspecified)	n	n	n	76	n	+
CCOC(=O)c1c(N)nn(C(=O)C(C)(C)C)c1-c1ccccc1	n	n	n	78.0	n	+
Cc1cc(Oc2ccccc2F)nc(NCc2ccccc2)n1	x	n	n	66	n	+
